Compound activity deposited in PubChem by several laboratories.
Only some compounds are listed: those with a hit (about 3.1% of all), similar ones and a draw of the others.
Rin1-Abl PPI inh = inhibitors of Rin1-Abl protein binding, primary screen, biochemical, TR-FRET; inhibition, % at 7.35 µM; 360,000 compounds, 0.4% hits; in the data active means inhibition above about 5%, passing the limit was not always enough
LEDGF integ inh = blockers of LEDGF/p75-dependent integrase strand transfer – biochemical, TR-FRET, high throughput, primary screen; HIV-1 integrase (with human LEDGF/p75); TR-FRET IN-LEDGF/p75 DNA integration, Eu/Cy5; inhibition, % at 3.7 µM; 370,000 compounds, 0.64% hits; AID 743269, 2014;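 active means inhibition above the screen-wide mean plus 3 SD, cut at about 13% in these data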;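 further: signal is the Cy5 over europium emission ratio at 671 and 618 nm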
proKLK7 act = proKLK7 zymogen activators, primary screen, biochemical, fluorescence intensity; activation, % at 7 µM; AID 652039, 2013; Kallikrein-7 (Homo sapiens), P49862; purified proKLK7, EDANS-DABCYL substrate fluorescence; 100% is mature enzyme control, 0% vehicle; 370,000 compounds, 0.9% hits;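 active means activation above the mean of all tested compounds plus 3 SD, computed per campaign excluding outliers beyond control limits, cut at about 13% in these data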
Target sequence (P49862 whole entry, looked up): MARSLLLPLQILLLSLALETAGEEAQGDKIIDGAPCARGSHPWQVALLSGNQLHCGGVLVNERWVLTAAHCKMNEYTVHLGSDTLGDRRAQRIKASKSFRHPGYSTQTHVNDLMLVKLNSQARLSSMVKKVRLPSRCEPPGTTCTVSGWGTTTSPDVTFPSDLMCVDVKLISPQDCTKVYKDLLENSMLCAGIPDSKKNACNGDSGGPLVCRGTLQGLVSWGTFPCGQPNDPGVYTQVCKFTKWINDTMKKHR
UHRF1 MBD2 ctr = UHRF1 methylated DNA binding inhibitors, primary screen, counter-screen for MBD2 inhibitor project, biochemical, TR-FRET, human UHRF1, single concentration; UHRF1 binding to methylated oligo; inhibition, % at 4.4 µM; 370,000 compounds, 0.75% hits; AID 687016, 2013; in the data active means inhibition above about 21%;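 further: UHRF1 SRA domain binding a hemimethylated CpG hairpin DNA probe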
Neddyl block = inhibitors of cullin neddylation, primary screen, biochemical, TR-FRET, uHTS, NAE and Ubc12; 360,000 compounds, 0.58% hits; calls only at 25 µM; NEDD8-conjugating enzyme Ubc12 (Homo sapiens) + NEDD8-activating enzyme E1 regulatory …; in the data active means inhibition above about 36%
MBD2 inh = inhibitors of MBD2 binding to methylated DNA, primary screen, biochemical, TR-FRET, DNA-binding domain, human. Methyl-CpG-binding domain protein 2 (Homo sapiens), Q9UBB5. MBD2 binding to methylated oligonucleotide. inhibition, % at 4.4 µM. 370,000 compounds, 0.31% hits. AID 686964, 2013; in the data active means inhibition above about 13%
Target sequence (Q9UBB5 whole entry, looked up, the tested form may be a part): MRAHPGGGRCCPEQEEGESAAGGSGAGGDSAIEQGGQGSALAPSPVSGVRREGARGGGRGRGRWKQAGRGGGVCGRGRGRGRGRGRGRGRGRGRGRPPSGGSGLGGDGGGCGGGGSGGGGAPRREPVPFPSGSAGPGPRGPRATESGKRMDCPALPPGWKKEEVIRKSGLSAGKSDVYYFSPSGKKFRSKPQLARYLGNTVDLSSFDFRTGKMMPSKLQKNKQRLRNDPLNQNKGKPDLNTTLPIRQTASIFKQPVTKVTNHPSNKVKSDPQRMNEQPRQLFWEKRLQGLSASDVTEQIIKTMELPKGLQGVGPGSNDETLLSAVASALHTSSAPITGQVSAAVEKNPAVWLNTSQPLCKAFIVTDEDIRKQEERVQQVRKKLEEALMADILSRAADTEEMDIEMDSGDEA
IN multimer up = HIV-1 IN multimer formation enhancers, counter-screen for LEDGF/p75 integration inhibitor project, biochemical, TR-FRET | shares compounds with LEDGF integ inh | TR-FRET HIV-1 integrase multimerization | activation, % at 7.7 µM | 2,000 compounds, 17% hits; in the data active means activation above about 8.9%
TRFRET interf = TR-FRET optical interference artefacts, confirmation, artefact control for LEDGF/p75-dependent integration inhibitor project, biochemical, HIV-1 IN multimerization; TR-FRET optical interference counterscreen; shares compounds with LEDGF integ inh; inhibition, % at 7.7 µM; 2,000 tested, under 10 active;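 active means inhibition above the mean over all tested compounds plus 3 SD, which no compound reached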
LEDGF integ conf = inhibitors of HIV-1 IN-LEDGF/p75 DNA integration, confirmation, biochemical, TR-FRET; shares compounds with LEDGF integ inh; TR-FRET LEDGF/p75-dependent HIV-1 integration; inhibition, % at 3.7 µM; 2,000 compounds, 36% hits; AID 1053136, 2014; in the data active means inhibition above about 14%
Of the large screens only hits and unclear results are named; the others gave an inactive call (follow-up assays come after a bar, where shown).

COc1cccc(C=Nc2ccc(N3CCOCC3)cc2)c1O	LEDGF integ inh 18 | IN multimer up inactive | TRFRET interf inactive | LEDGF integ conf inactive
O=C1c2cc(O)c(O)cc2OC(c2ccc(O)c(O)c2)C1O (configuration not stated)	LEDGF integ inh 49 | IN multimer up 15 | TRFRET interf inactive | LEDGF integ conf 55
O=C(Nc1ccccc1C(=O)N1CCN(c2cccc(Cl)c2)CC1)C1=CSCCO1	LEDGF integ inh 81 | IN multimer up inactive | TRFRET interf inactive | LEDGF integ conf inactive
CC[C@@H](OP(=O)(O)[C@@H](C)N)C(=O)O	none (no result: Rin1-Abl PPI inh, Neddyl block)
COc1cc(C2C(C#N)=C(N)Oc3c2c(-c2ccccc2)nn3-c2ccccc2)cc(OC)c1OC (configuration not stated)	LEDGF integ inh 19 | IN multimer up inactive | TRFRET interf inactive | LEDGF integ conf inactive
CCOc1ccc(Nc2ccc(N)c(S(=O)(=O)O)c2)cc1	LEDGF integ inh 38 | IN multimer up 14 | TRFRET interf inactive | LEDGF integ conf 19
Cc1ccc(NC(=O)CN(C)c2ccc(S(=O)(=O)N3CCCC3)cn2)cc1	none
Cc1cc(C(=O)CN2c3cccc4cccc(c34)S2(=O)=O)c(C)n1C	LEDGF integ inh 20 | IN multimer up inactive | TRFRET interf inactive | LEDGF integ conf inactive
CCOC(=O)[C@@]12CCCC3=C1N(CCC3)C(=O)[C@H]2CC(=O)NCCc1ccccc1OC	none (no result: Rin1-Abl PPI inh, Neddyl block)
CCN(CC)c1ccc(/C=N/N2CCOCC2)cc1	none
CCCCN1C(=O)C(CC(=O)NC2CCCC2)CC(C(=O)N(C(C)C)C(C)C)=C1C (configuration not stated)	none
Cc1ccc(C(=O)N2CCCC(CCC(=O)N3CCN(c4ccccn4)CC3)C2)cn1 (configuration not stated)	none
CCCn1nc(C(=O)Nc2nc(-c3ccccn3)cs2)c2ccccc2c1=O	none
COc1ccc(NC(=O)c2cc(S(=O)(=O)N3CCc4ccccc43)cn2C)cc1OC	none
COc1ccc(S(=O)(=O)Nc2cc(SCC(=O)O)c(O)c3ccccc23)cc1	LEDGF integ inh 21 | IN multimer up inactive | TRFRET interf inactive | LEDGF integ conf 33
CC(=O)c1ccc(-c2cnc3c(NC=O)cc(-c4cnn(C)c4)cn23)cc1	LEDGF integ inh 24 | IN multimer up inactive | TRFRET interf inactive | LEDGF integ conf inactive
Cc1cccc2cc(CN(Cc3ccc(F)cc3)C(=O)N3CCOCC3)c(=O)[nH]c12	LEDGF integ inh 14 | IN multimer up inactive | TRFRET interf inactive | LEDGF integ conf inactive
COC(=O)c1ccc(NC(=S)N2CCN(Cc3ccccc3Cl)CC2)cc1	LEDGF integ inh 76 | IN multimer up inactive | TRFRET interf inactive | LEDGF integ conf inactive
CCCC1CCC2(CC1)CCC2OC(=S)NCCc1ccc(Cl)cc1 (configuration not stated)	none (no result: Rin1-Abl PPI inh, proKLK7 act, Neddyl block)
CCOC(=O)C(C)Sc1ccc2nnc(-c3ccc(F)cc3)n2n1 (configuration not stated)	LEDGF integ inh 15 (not shown: Neddyl block) | IN multimer up inactive | TRFRET interf inactive | LEDGF integ conf inactive
Cc1nc2cc(-c3ccsc3-n3c(C)ccc3C)[nH]n2c(=O)c1Cl	LEDGF integ inh 48, UHRF1 MBD2 ctr 32 | IN multimer up inactive | TRFRET interf inactive | LEDGF integ conf 33
C[C@@]12C(=O)N(c3cccc(Cl)c3)C(=O)N1[C@@H]1c3ccccc3OC[C@@H]1[C@H]2c1ccccc1	LEDGF integ inh 34 | IN multimer up inactive | TRFRET interf inactive | LEDGF integ conf inactive
O=C(NCc1ccco1)c1c2c(nc3ccccc13)CCC2	LEDGF integ inh 28 | IN multimer up inactive | TRFRET interf inactive | LEDGF integ conf 24
CNc1ccc(S(=O)(=O)NCC(=O)OC(C)C(=O)N(C)Cc2ccccc2)cc1[N+](=O)[O-] (configuration not stated)	none
NS(=O)(=O)c1ccc(NC2=CC(=O)C(=O)c3ccccc32)cc1	LEDGF integ inh 32 | IN multimer up inactive | TRFRET interf inactive | LEDGF integ conf 62
NC(=O)C1CCN(C(=O)COc2ccc(S(=O)(=O)NC3CCCC3)cc2)CC1	none
CCc1cc(=O)oc2cc(C)c(CN3CCCC(C)C3)c(O)c12 (configuration not stated)	LEDGF integ inh 19, UHRF1 MBD2 ctr 27 | IN multimer up inactive | TRFRET interf inactive | LEDGF integ conf 20
CC(=O)N1CCN(c2ccc(N3CCN(Cc4ccccc4)[C@@H](C)C3)c(C)c2)[C@@H](C)C1	none (no result: Rin1-Abl PPI inh, Neddyl block)
O=C(c1ccccc1)c1ccc(O)c(O)c1O	LEDGF integ inh 22 | IN multimer up inactive | TRFRET interf inactive | LEDGF integ conf 42
CC[C@]12c3[nH]c4ccc(Cl)cc4c3CCN1C(=O)[C@@H](CC(=O)NC/C=C(\C)CCC=C(C)C)C[C@@H]2C(=O)N1CCN(C(=O)c2ccco2)CC1	none
O=C(NCc1ccccc1)c1cc(-c2ccco2)on1	LEDGF integ inh 16 | IN multimer up inactive | TRFRET interf inactive | LEDGF integ conf inactive
COCC1CN(CCc2ccc(F)cc2)S(=O)(=O)c2c(F)cccc2O1 (configuration not stated)	LEDGF integ inh 18 (no result: Rin1-Abl PPI inh, Neddyl block) | IN multimer up inactive | TRFRET interf inactive | LEDGF integ conf inactive
S=C(NCc1ccco1)NCc1ccco1	LEDGF integ inh 34.0, UHRF1 MBD2 ctr 27.5 | IN multimer up inactive | TRFRET interf inactive | LEDGF integ conf inactive
CSc1ccccc1NC(=O)CSc1cccc[n+]1[O-]	none
CCC(=O)Nc1nc2ccccc2n1Cc1ccc(Cl)cc1	LEDGF integ inh 15 | IN multimer up inactive | TRFRET interf inactive | LEDGF integ conf inactive
CSc1nnc(-c2ccco2)c(-c2ccco2)n1	LEDGF integ inh 27 | IN multimer up inactive | TRFRET interf inactive | LEDGF integ conf 45
Cc1ccc(NC(=O)CSc2nnc(-c3cccnc3)n2Cc2ccco2)c(C)c1	none (no result: Rin1-Abl PPI inh, Neddyl block)
Cc1ccc(S(=O)(=O)N2[C@H](C(C)C)[C@H]3[C@H]4C(=O)N(c5ccccc5)C(=O)[C@H]4CC(=O)[C@H]3[C@@H]2c2ccccc2)cc1	none
CCOC(=O)Nc1ccc([N+](=O)[O-])cc1OC	none
CCS(=O)(=O)N1CCN=C1SCc1ccc(F)cc1	none
NC(=O)/C(=C\c1ccco1)NC(=O)c1ccco1	LEDGF integ inh 14 | IN multimer up inactive | TRFRET interf inactive | LEDGF integ conf inactive
